{
  "source": "PubChem BioAssay (Tox21)",
  "note": "Inconclusive results are not listed. The source made the active and inactive calls. Calls follow the shape of the full dose curve. % is scaled to controls: 0 for no effect and ±100 for the full control effect; potency is read from the fitted curve at half-maximal effect.",
  "data": [
    {"assay": "qHTS assay to identify small molecule antagonists of the estrogen receptor alpha (ER-alpha) signaling pathway using the BG1 cell line (AID 743080);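 also: BG1 cells stimulated with 17beta-estradiol alongside compound; nearly all actives have a fitted effect of over 25% in size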", "conditions": "BG1Luc4E2 ERE-luciferase antagonist mode, luminescence; series mostly up to 70.3 µM; activity change, negative = inhibition: at the top concentration", "summary_of_the_method": "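Readout is ONE-Glo luminescence, taken 30 min at room temperature after reagent addition, preceded by a CellTiter-Fluor viability read; BG1-Luc-4E2 cells had received compound and 17beta-estradiol for 21.5 h at 37 C.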", "values": [
      {"smiles": "O=[N+]([O-])c1cc(Cl)c(Cl)cc1Cl", "activity change, negative = inhibition": "10.7% (inactive)"},
      {"smiles": "CC(C)(C)NCC(O)c1ccccc1Cl", "note": "(configuration not stated)", "activity change, negative = inhibition": "-1.55% (inactive)"},
      {"smiles": "O=C([O-])c1ccccn1.O=C([O-])c1ccccn1.O=C([O-])c1ccccn1.[Cr+3]", "activity change, negative = inhibition": "-0.0912% (inactive)"},
      {"smiles": "CCSCc1ccccc1OC(=O)NC", "activity change, negative = inhibition": "1.1% (inactive)"},
      {"smiles": "C=CCOC(=O)C(C)(C)OC(=O)c1cc(-n2c(=O)cc(C(F)(F)F)n(C)c2=O)ccc1Cl", "Potency": "26.8 µM (active)"},
      {"smiles": "CC(O)CN1CCN(CC(=O)[O-])CCN(CC(=O)[O-])CCN(CC(=O)[O-])CC1.[Gd+3]", "note": "(configuration not stated)", "Potency": "inactive"},
      {"smiles": "CCCN(CCC)c1c([N+](=O)[O-])cc(C(C)C)cc1[N+](=O)[O-]", "Potency": "inactive"},
      {"smiles": "Nc1c(Br)cc(Br)c2c1C(=O)c1ccccc1C2=O", "activity change, negative = inhibition": "9.5% [at 32.5 µM] (inactive)"},
      {"smiles": "O=P(OCC(Br)CBr)(OCC(Br)CBr)OCC(Br)CBr", "note": "(configuration not stated)", "Potency": "inactive"},
      {"smiles": "C=C(Cl)Cl", "activity change, negative = inhibition": "-10.2% [at 95 µM] (inactive)"},
      {"smiles": "SCc1ccccc1", "activity change, negative = inhibition": "25.2% [at 95 µM] (inactive)"},
      {"smiles": "CCCC[N+]1(C)[C@@H]2CC(OC(=O)[C@H](CO)c3ccccc3)C[C@H]1[C@@H]1O[C@@H]12", "note": "(some centres not stated)", "activity change, negative = inhibition": "4.18% (inactive)"},
      {"smiles": "CN1CC[C@]23c4c5ccc(O)c4O[C@H]2[C@@H](O)CC[C@H]3[C@H]1C5", "activity change, negative = inhibition": "4.97% (inactive)"},
      {"smiles": "N#CC(C#N)=C(C#N)C#N", "activity change, negative = inhibition": "18% [at 95 µM] (inactive)"},
      {"smiles": "CCCC(C)(COC(N)=O)COC(=O)NC(C)C", "note": "(configuration not stated)", "Potency": "inactive"},
      {"smiles": "C=CCOCC1CO1", "note": "(configuration not stated)", "activity change, negative = inhibition": "2.22% (inactive)"},
      {"smiles": "COCc1cnc(C2=NC(C)(C(C)C)C(=O)N2)c(C(=O)O)c1", "note": "(configuration not stated)", "activity change, negative = inhibition": "1.98% (inactive)"},
      {"smiles": "CN[C@@H](C)[C@H](O)c1ccccc1", "activity change, negative = inhibition": "1.46% (inactive)"},
      {"smiles": "COc1cc(CC(C)N)c(OC)cc1Br", "note": "(configuration not stated)", "Potency": "inactive"},
      {"smiles": "OCCSSCCO", "activity change, negative = inhibition": "-1.95% (inactive)"},
      {"smiles": "CCCCCBr", "activity change, negative = inhibition": "1.27% [at 95 µM] (inactive)"},
      {"smiles": "Cc1ccc2c(C)cccc2c1", "activity change, negative = inhibition": "-4.37% (inactive)"},
      {"smiles": "CCCCC(CC)CO[N+](=O)[O-]", "note": "(configuration not stated)", "activity change, negative = inhibition": "8.49% (inactive)"},
      {"smiles": "COC(=O)C1(O)c2ccccc2-c2ccccc21", "activity change, negative = inhibition": "0.503% (inactive)"},
      {"smiles": "CCC[N+](CCC)(CCC)CCC", "activity change, negative = inhibition": "1.77% (inactive)"},
      {"smiles": "CN(C1CCCCC1)C1CCCCC1", "activity change, negative = inhibition": "1.21% (inactive)"},
      {"smiles": "CCNC(=O)NC(=O)/C(C#N)=N/OC", "activity change, negative = inhibition": "0.534% (inactive)"},
      {"smiles": "C=C(C)C(=O)OCCCCOC(=O)C(=C)C", "activity change, negative = inhibition": "4.5% (inactive)"},
      {"smiles": "CCCSP(=S)(OCC)Oc1ccc(SC)cc1", "note": "(configuration not stated)", "activity change, negative = inhibition": "-0.115% (inactive)"},
      {"smiles": "CCCBr", "activity change, negative = inhibition": "-7.95% (inactive)"},
      {"smiles": "CC(C)c1ccc(OP(=O)(Oc2ccc(C(C)C)cc2)Oc2ccc(C(C)C)cc2)cc1", "Potency": "inactive"},
      {"smiles": "CCCC1CCCCN1", "note": "(configuration not stated)", "activity change, negative = inhibition": "1.67% (inactive)"},
      {"smiles": "Clc1ccccc1", "activity change, negative = inhibition": "0.5% (inactive)"},
      {"smiles": "C[N+](C)(C)CC1CO1", "note": "(configuration not stated)", "activity change, negative = inhibition": "1.25% (inactive)"},
      {"smiles": "CCCC[N+](CCCC)(CCCC)CCCC", "activity change, negative = inhibition": "-4.09% (inactive)"},
      {"smiles": "CCC1(CC)C(=O)NC(=O)NC1=O", "activity change, negative = inhibition": "0.229% (inactive)"},
      {"smiles": "CCOP(=S)(S)OCC", "activity change, negative = inhibition": "2.58% [at 95 µM] (inactive)"}
    ]}
  ]
}
